Screens: PubChem, Buhrlage Lab, Dana-Farber Cancer Institute and Novartis Institutes for BioMedical Research (Cambridge, Mass)
The list is not random: actives were taken first. Their share in the collection is about 11%.
USP30 block: blocks human USP30 ubiquitin-rhodamine cleavage; Q70CQ3; purified USP30, Ub-rhodamine cleavage fluorescence; inhibition, % at 25 µM; 47,000 compounds, 5.3% hits
USP17 inh: blocks human USP17 ubiquitin-rhodamine cleavage; inhibition, % at 50 µM; 47,000 compounds, 6.5% hits; A8MUK1; purified USP17, Ub-rhodamine cleavage fluorescence, 3 h
OTUD3 inh: human OTUD3 deubiquitinase inhibition; Q5T2D3; purified OTUD3, Ub-rhodamine fluorescence, 2 h; inhibition, % at 25 µM; 47,000 compounds, 0.7% hits; AID 1645858
Target sequence (Q5T2D3 whole entry, looked up): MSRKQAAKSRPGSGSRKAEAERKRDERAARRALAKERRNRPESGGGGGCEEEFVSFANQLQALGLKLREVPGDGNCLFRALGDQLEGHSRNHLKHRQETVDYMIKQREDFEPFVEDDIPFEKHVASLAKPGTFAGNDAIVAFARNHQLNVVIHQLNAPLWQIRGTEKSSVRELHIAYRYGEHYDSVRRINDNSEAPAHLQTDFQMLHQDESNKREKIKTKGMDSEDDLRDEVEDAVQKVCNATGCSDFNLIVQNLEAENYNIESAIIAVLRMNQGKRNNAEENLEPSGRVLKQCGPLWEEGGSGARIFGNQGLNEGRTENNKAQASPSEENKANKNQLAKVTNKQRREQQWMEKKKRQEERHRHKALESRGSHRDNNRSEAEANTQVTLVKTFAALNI
USP28 block: blocks human USP28 ubiquitin-rhodamine cleavage; inhibition, % at 25 µM; 47,000 compounds, 3% hits; purified USP28, Ub-rhodamine cleavage fluorescence, 30 min
Numbers stand for hits; - = inactive; . = no result shown. Rule as the data show it: active = inhibition above about 30%; inactive = the rest.

SMILES	USP30 block	USP17 inh	OTUD3 inh	USP28 block
O=S1(=O)CCN(Cc2cccnc2)c2c(Oc3ccccc3F)nc(F)c(Cl)c21	-	-	-	-
CC1CCN(S(=O)(=O)c2ccc(-c3nnc(C(=O)N4CCN(C)CC4)o3)cc2)CC1	-	-	-	-
Cc1cc(NC(=O)COc2ccc3oc4c(c3c2)CCCC4)n(-c2ccccc2)n1	.	73.0	-	.
Cc1nc(SCC(=O)NC2CCCC2)c2oc3ccccc3c2n1	38.3	-	-	-
O=C(Nc1ccc(N2CCN(Cc3ccc(F)cc3)C2=O)nc1)c1ccc2c(c1)OCO2	-	-	-	-
CN1C(=O)COc2ccccc2CCCC[C@@H]2[C@H]1CCCN2S(=O)(=O)N1CCOCC1	31	-	-	-
O=C(c1noc2ccc(S(=O)(=O)NCc3ccc(F)cc3)cc12)N1CCCC1	-	-	-	-
O=S(=O)(NC1CC1)c1ccc(S(=O)(=O)N2CCCC3(CCCCC3)C2)cc1	41	.	-	-
Cc1ccc2nc3c(cc2c1)CN(Cc1ccco1)C(=O)O3	-	-	-	-
Cc1ccc(NC(=O)c2c(C)sc3c(=O)n(C(C)C)cnc23)c(C)c1	-	-	-	-
O=C(Nc1cc(Cl)ccc1-n1cncn1)c1ccc(-n2cccn2)cc1	-	-	-	-
Cc1ccc(-n2nc(C)c3c2NC(=O)CC3C(=O)c2ccc(O)cc2)cc1C (stereo not drawn)	-	-	-	-
COc1cccc(CN(C)C(=O)CC(c2ccccc2)c2ccccc2)c1	41	.	-	-
CCC(=O)N1Cc2ccccc2CC2(CCCN2Cc2ccccn2)C1 (stereo not drawn)	-	-	-	-
COC(=O)c1ccc2c(=O)n(CCCCCC(=O)NCCc3ccc(OC)c(OC)c3)c(=O)[nH]c2c1	46	-	-	-
COc1ccccc1-c1noc(Cn2ccn3nc(-c4ccc(F)cc4)cc3c2=O)n1	-	-	-	-
COc1ccc(CCNC(=O)CSc2cn(CCNC(=O)c3ccc(F)cc3)c3ccccc23)cc1OC	67.7	49.5	-	-
COc1cccc(CC(=O)NC(C)c2nc(-c3cccnc3)n[nH]2)c1 (stereo not drawn)	-	-	-	-
CCn1cc2c(n1)c(=O)n(Cc1ccccc1)c(=O)n2CC(=O)Nc1ccc(OC)cc1	39	80	-	-
Cn1c(O)c(C2=Nc3ccccc3SC(c3cccc(O)c3)C2)c(=O)[nH]c1=O (stereo not drawn)	-	39	-	-
O=C(C1CCOC1)N1CCC2(CC1)CN(c1ncccn1)c1ccccc12 (stereo not drawn)	-	-	-	-
Cc1ccc(Cn2cc(-c3noc(-c4ccco4)n3)nn2)cc1	-	-	-	-
Cc1nn(Cc2ccccc2)c2sc(C(=O)Nc3nc4ccccc4[nH]3)cc12	44	67	-	-
O=C(Nc1ccc(F)cc1F)N1CCN(c2cc(-c3ccncc3)[nH]n2)CC1	41	.	-	-
CC(=O)c1ccc(NC(=O)CN(CC(=O)Nc2ccc(C(C)=O)cc2)Cc2ccccc2)cc1	.	-	-	.
SMILES	USP30 block	USP17 inh	OTUD3 inh	USP28 block
Cc1cccc(O)c1C(=O)O[C@H](C)c1cccc2nc3c(C(=O)O)cccc3nc12	-	38.5	-	-
CCc1ccccc1N1CC(c2nnc(NC(=O)CCc3ccccc3)s2)CC1=O (stereo not drawn)	-	30	-	-
C[C@H](NC(=O)Cc1ccccc1F)c1nc2cc(-c3ccc(F)cc3)ncn2n1	34.8	-	-	-
CCn1cc(NC(=O)CN2CCC3(CC=CCOC3)CC2)c(C)n1	-	-	46	-
CCCn1c(=O)c(-c2ccc(C(=O)NCc3ccc(OC)cc3)cc2)nc2cccnc21	32	87	-	-
Cc1cccc2c(=O)c(-c3ccccc3)c(NC(=O)c3ccccc3)oc12	-	-	-	-
CC(=O)N1CCc2cc(S(=O)(=O)NCC3COc4ccccc4O3)ccc21 (stereo not drawn)	-	38	-	-
CCc1cnc(N2CC[C@H]3CO[C@H](CNS(C)(=O)=O)[C@H]3C2)nc1	-	-	-	-
Cc1ccc(CNC(=O)c2nc(-c3ccc4c(c3)OCC(=O)N4C)no2)cc1	41	-	-	-
CC1=C(c2ccccc2)S(=O)(=O)N(CC(=O)Nc2ccccc2C)C1=O	-	-	-	-
COc1ccc(NC(=O)c2[nH]nc3c2COc2ccccc2-3)c(OC)c1	-	77	-	-
CN(C)c1cc(-n2cnc(C(=O)NCc3ccc(F)cc3)c2)ncn1	-	-	-	-
Cc1nn(C)cc1C(=O)N1CCC(c2cc(=O)n3[nH]ccc3n2)CC1	-	-	-	-
O=C(CCCn1c(SCC(=O)Nc2cccc(C(F)(F)F)c2)nc2ccccc2c1=O)NCCc1ccccc1	35.4	-	-	-
CC(CCc1ccccc1)NC(=O)C(=O)c1cn(CC(=O)N2CCOCC2)c2ccccc12 (stereo not drawn)	50.1	44.2	-	-
CC1CCN(Cc2nc(-c3ccc(N4CCOCC4)nc3)no2)CC1	.	-	-	.
CC(C)c1ccc(NC(=O)COC(=O)c2ccc3[nH]c4c(c3c2)CCCC4)cc1	-	58	-	-
CCOc1ccc(-n2c(C)c3c(C)nn4cc(-c5ccccc5)cc4c3c2C)cc1	31.6	30.7	-	-
COc1cccc(NS(=O)(=O)c2ccc3c(c2)NC(=O)CC(C)S3)c1 (stereo not drawn)	-	-	-	-
O=C(COC(=O)c1ccc2[nH]c3c(c2c1)CCCC3)Nc1ccccc1Cl	-	-	-	-
Cc1ccc(S(=O)(=O)Nc2ccc(Cl)cc2)cc1NC(=O)CC(=O)c1ccccc1	-	37.9	-	-
Cc1cc(C)c2c(NC(=O)c3cccc4ccccc34)nn(C)c2n1	-	49	-	-
Cc1ccccc1OCCC(=O)NC(c1ccccc1)c1ccccc1	-	32.0	-	-
COc1ccccc1-c1cc2c(=O)n(Cc3nc(-c4ccccc4C)no3)ccn2n1	46.6	-	-	-
COC(=O)C(C)Oc1ccc(-c2nccc(-c3cccs3)n2)cc1 (stereo not drawn)	-	-	-	-
SMILES	USP30 block	USP17 inh	OTUD3 inh	USP28 block
O=C(Nc1ccc(Cl)cc1)C1CCCN(c2cnccn2)C1 (stereo not drawn)	-	33	-	-
CCn1c(CC(=O)Nc2ccccc2)nnc1SCC(=O)c1ccccc1	-	-	-	-
CC(C)c1cc(Nc2cccc(F)c2)n2nc(-c3cccnc3)nc2n1	53	34	-	-
Cc1sc2nc(C3CC3)n(C3CCN(C(=O)C4CC4)CC3)c(=O)c2c1C	33	-	-	-
CCc1nc(N)n(CC(=O)N2CCCc3ccccc32)c(=O)c1C	54	76	-	-
Cc1csc2nc(COC(=O)c3cccc(NC(=O)C(C)(C)C)c3)cc(=O)n12	-	-	-	-
CN1CCN(c2ccc(NC(=O)c3cccc(C(F)(F)F)c3)cc2Br)CC1	-	-	-	-
COc1cccc(NC(=O)[C@H](C)NC(=O)c2cc3c(OC)c(OC)ccc3[nH]2)c1	-	47	-	-
Cc1cccc(OCC(=O)NCC(c2ccco2)N2CCCCC2)c1C (stereo not drawn)	-	-	-	-
